Source: PubChem BioAssay
Active and inactive are the calls of the source.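 Rule for the calls, unless noted: active = fluorescence slope after compound addition differing from the mean of all screened samples at 99.7% confidence, in either direction; inactive = the rest.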

Key:
[1] = inhibitors of TNFa-induced NFkB p65 translocation, primary screen, imaging, HUVEC, MLSMR starter and 10KST1 sets (AID 438;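 active = inhibition above 20% together with a positive visual image hit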;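 note: compound added about 3h40 before a 20 min TNFalpha stimulation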;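 for inhibition: signal is the nuclear over cytoplasmic p65 intensity ratio per well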); details: HUVEC TNFa-induced p65 nuclear translocation; cell count: measured here: nuclei count (cytotoxicity indicator), at 2.08 µM; inhibition: at 2 µM, stronger effect = higher value, 0% TNFa-plus-vehicle, 100% no-TNFa wells
[2] = reduction of polyQ htt aggregates in cells – imaging, exon1htt(103Q)mCFP cells, high-content imaging, primary screen (AID 483;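 active = visual image review flags a hit and inhibition of aggregation exceeds 20%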;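 note: compound exposure lasted 3 days before fixation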;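 for nuclei count: percent of the per-plate median nuclei count of sample wells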); details: exon1htt(103Q)mCFP cell line, aggregate imaging, at 2 µM; inhibition of aggregation: stronger effect = higher value; nuclei count: measured here: cell count, toxicity
[3] = endothelial E-selectin expression blockers – imaging, HUVEC, immunofluorescence, MLSMR starter and 10KST1 sets, primary screen (AID 487;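 active = visually confirmed hit in the image check and inhibition above 20%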;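 for inhibition: signal is fraction of cell area covered by stained E-selectin grains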;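 for nuclei count: 100% = median nuclei count of all wells on the same plate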); details: HUVEC TNFalpha-induced E-selectin immunofluorescence imaging, at 2 µM; inhibition: stronger effect = higher value; nuclei count: measured here: cell number, toxicity
[4] = biological target: Voltage-gated potassium channel subunit beta-2 (Rattus norvegicus) (UniProt P62483); assay: inhibitors of rat Kvbeta2 reductase activity – biochemical, NADPH fluorescence, primary screen (AID 622;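 active = fluorescence slope higher than the sample average by over 3 SD, cut at about -0.22 in these data, passing the limit was not always enough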;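 note: slope of raw intensity against log time taken from 70 to 1610 s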); details: recombinant KvBeta, 4-cyanobenzaldehyde reduction, at 10 µM, stronger effect = higher value
Chain of Voltage-gated potassium channel subunit beta-2 (Rattus norvegicus) (P62483 whole entry, looked up): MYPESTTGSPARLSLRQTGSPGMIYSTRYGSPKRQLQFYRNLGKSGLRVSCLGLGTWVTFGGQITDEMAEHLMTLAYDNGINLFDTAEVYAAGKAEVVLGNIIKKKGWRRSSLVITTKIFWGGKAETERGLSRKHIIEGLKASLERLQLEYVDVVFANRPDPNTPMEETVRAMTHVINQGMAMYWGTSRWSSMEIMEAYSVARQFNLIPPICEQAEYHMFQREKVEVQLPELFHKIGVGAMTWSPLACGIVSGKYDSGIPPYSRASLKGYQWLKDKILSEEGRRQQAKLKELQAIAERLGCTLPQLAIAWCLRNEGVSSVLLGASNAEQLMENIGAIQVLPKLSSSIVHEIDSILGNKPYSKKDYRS

[5] = biological target: Voltage-gated potassium channel subunit beta-2 (Rattus norvegicus) (UniProt P62483); assay: enhancers of rat Kvbeta2 NADPH turnover – biochemical, NADPH fluorescence, primary screen (AID 623;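 active = NADPH fluorescence slope more negative than the mean of all samples by about 3 SD, 99.7% confidence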;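 note: fluorescence intensity change per second fitted from 20 to 320 s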); details: Recombinant KvBeta, NADPH fluorescence decrease slope, 10 min; at 10 µM; stronger effect = lower value
[6] = biological target: Alpha-2C adrenergic receptor (Homo sapiens) (UniProt P18825); assay: compounds altering alpha2C-coupled GIRK flux – cell-based, HEK293 alpha2C/GIRK1/2, thallium flux, primary screen (AID 624); details: thallium flux BTC fluorescence, at 10 µM, actives lie on both sides;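 note: slope of fluorescence ratio to pre-addition baseline per second over 15 to 24 s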
Chain of Alpha-2C adrenergic receptor (Homo sapiens) (P18825 whole entry, looked up): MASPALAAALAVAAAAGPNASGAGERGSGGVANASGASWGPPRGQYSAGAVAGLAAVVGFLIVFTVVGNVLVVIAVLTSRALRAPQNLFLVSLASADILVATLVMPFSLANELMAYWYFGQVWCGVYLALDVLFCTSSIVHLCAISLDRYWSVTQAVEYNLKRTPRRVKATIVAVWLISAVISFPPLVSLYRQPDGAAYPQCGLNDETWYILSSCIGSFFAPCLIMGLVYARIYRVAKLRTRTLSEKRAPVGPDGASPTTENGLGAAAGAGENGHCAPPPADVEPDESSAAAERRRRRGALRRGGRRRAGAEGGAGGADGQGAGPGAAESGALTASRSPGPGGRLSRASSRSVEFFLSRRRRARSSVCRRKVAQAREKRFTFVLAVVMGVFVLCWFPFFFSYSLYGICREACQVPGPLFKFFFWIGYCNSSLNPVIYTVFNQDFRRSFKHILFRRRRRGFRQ

[7] = blockers of RIG-like receptor reporter activation – cell-based, Sendai virus stimulus, luciferase, 10K MLSCN set, TLR/RLR signaling modifier project, primary screen (AID 602276;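 active = inhibition at or above 50% at 10 µM; inactive = inhibition below 50%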;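 note: firefly luciferase from ISG56 promoter only with Renilla not read in this screen; 0% = Sendai virus plus DMSO and 100% = medium plus DMSO without virus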); details: HEK293 RL24 IRF3 luciferase reporter, at 10 µM, stronger effect = higher value
[8] = TLR3 IRF3 reporter activation blockers – cell-based, poly I:C stimulus, luciferase, 10K MLSCN set, primary screen (AID 602277;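 active = inhibition of the reporter signal at or above 50%; inactive = inhibition below 50%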); details: HEK293-TLR3 RL24 IRF3 luciferase reporter, at 10 µM, stronger effect = higher value

## CCOc1ccc(N2CC(C(=O)NCCc3ccc(OC)c(OC)c3)CC2=O)cc1 (centres undefined)
[1]
  cell count: 458
  inhibition: -3.8% (inactive)
[2]
  inhibition of aggregation: -9.6% (inactive)
  nuclei count: 112%
[3]
  inhibition: -59.3% (inactive)
  nuclei count: 163%
[4]
  fluorescence slope: -0.456 (inactive)
[5]
  NADPH fluorescence slope: -3.5e-05 (inactive)
[6]
  slope: 0.00548 (inactive)
[7]
  inhibition: 20.4% (inactive)
[8]
  inhibition: 25.1% (inactive)

## O=C(C1CCCO1)N1CCN(Cc2nc3ccccc3c(=O)[nH]2)CC1 (centres undefined)
[1]
  cell count: 583
  inhibition: 6.8% (inactive)
[2]
  inhibition of aggregation: 14% (inactive)
  nuclei count: 125%
[3]
  inhibition: -6.3% (inactive)
  nuclei count: 104%
[4]
  fluorescence slope: -0.421 (inactive)
[5]
  NADPH fluorescence slope: 2.2e-05 (inactive)
[6]
  slope: 0.00673 (inactive)
[7]
  inhibition: 0.729% (inactive)
[8]
  inhibition: 31% (inactive)

## CCN1C(=O)C(C(=O)Nc2ccc(OC)cc2)C2CC1(C)Oc1ccccc12 (centres undefined)
[1]
  cell count: 489
  inhibition: 4.3% (inactive)
[2]
  inhibition of aggregation: -2% (inactive)
  nuclei count: 104%
[3]
  inhibition: -4.8% (inactive)
  nuclei count: 102%
[4]
  fluorescence slope: -0.305 (inactive)
[5]
  NADPH fluorescence slope: -5.8e-05 (inactive)
[6]
  slope: 0.0052 (inactive)
[7]
  inhibition: -34.3% (inactive)
[8]
  inhibition: -51.5% (inactive)

## CCOC(=O)c1ccccc1NC1c2ccccc2C(=O)N1C1CCN(C(=O)OCC)CC1 (centres undefined)
[1]
  cell count: 548
  inhibition: -9.7% (inactive)
[2]
  inhibition of aggregation: -12% (inactive)
  nuclei count: 65.3%
[3]
  inhibition: -10.1% (inactive)
  nuclei count: 109%
[4]
  fluorescence slope: -0.463 (inactive)
[5]
  NADPH fluorescence slope: -3.3e-05 (inactive)
[6]
  slope: 0.00667 (inactive)
[7]
  inhibition: 14.7% (inactive)
[8]
  inhibition: 38.1% (inactive)

## Cc1cccc(NC(=O)C2CCCN(C(=O)Nc3ccccc3)C2)c1C (centres undefined)
[1]
  cell count: 599
  inhibition: -28.6% (inactive)
[2]
  inhibition of aggregation: -9.1% (inactive)
  nuclei count: 87.8%
[3]
  inhibition: -9.2% (inactive)
  nuclei count: 85.7%
[4]
  fluorescence slope: -0.573 (inactive)
[5]
  NADPH fluorescence slope: 4.6e-05 (inactive)
[6]
  slope: 0.00746 (inactive)
[7]
  inhibition: 4% (inactive)
[8]
  inhibition: -12% (inactive)

## COC(=O)c1ccc(NC(=O)Cn2nnc3ccccc32)cc1
[1]
  cell count: 445
  inhibition: -10.2% (inactive)
[2]
  inhibition of aggregation: 8.3% (inactive)
  nuclei count: 134%
[3]
  inhibition: -8.2% (inactive)
  nuclei count: 134%
[4]
  fluorescence slope: -0.377 (inactive)
[5]
  NADPH fluorescence slope: -5.8e-05 (inactive)
[6]
  slope: 0.0057 (inactive)
[7]
  inhibition: -21.8% (inactive)
[8]
  inhibition: -69.7% (inactive)

## COc1cccc(OCC(=O)Nc2ccccc2C(N)=O)c1
[1]
  cell count: 681
  inhibition: 0.4% (inactive)
[2]
  inhibition of aggregation: 9.9% (inactive)
  nuclei count: 104%
[3]
  inhibition: -73.4% (inactive)
  nuclei count: 110%
[4]
  fluorescence slope: -0.517 (inactive)
[5]
  NADPH fluorescence slope: 1.4e-05 (inactive)
[6]
  slope: 0.00589 (inactive)
[7]
  inhibition: -50.2% (inactive)
[8]
  inhibition: -121% (inactive)

## CCN1CCN(c2ncnc3c2oc2nc(C)c4c(c23)CC(C)(C)OC4)CC1
[1]
  cell count: 476
  inhibition: -2.9% (inactive)
[2]
  inhibition of aggregation: 0.7% (inactive)
  nuclei count: 102%
[3]
  inhibition: -35.5% (inactive)
  nuclei count: 116%
[4]
  fluorescence slope: -0.472 (inactive)
[5]
  NADPH fluorescence slope: -2.5e-05 (inactive)
[6]
  slope: 0.00388 (inactive)
[7]
  inhibition: -6.53% (inactive)
[8]
  inhibition: 30.5% (inactive)

## O=C(Nc1ccc2c(c1)OCCO2)C1CCCN1S(=O)(=O)c1cccc2cccnc12 (centres undefined)
[1]
  cell count: 743
  inhibition: 4.4% (inactive)
[2]
  inhibition of aggregation: 4.5% (inactive)
  nuclei count: 128%
[3]
  inhibition: -42.2% (inactive)
  nuclei count: 106%
[4]
  fluorescence slope: -0.537 (inactive)
[5]
  NADPH fluorescence slope: -4.4e-05 (inactive)
[6]
  slope: 0.00567 (inactive)
[7]
  inhibition: 3.98% (inactive)
[8]
  inhibition: 22.9% (inactive)

## CCn1cc(SCC(=O)Nc2cc(C)on2)c2ccccc21
[1]
  cell count: 760
  inhibition: -15.1% (inactive)
[2]
  inhibition of aggregation: -0.1% (inactive)
  nuclei count: 60.4%
[3]
  inhibition: 29.9% (inactive)
  nuclei count: 86.4%
[4]
  fluorescence slope: -0.494 (inactive)
[5]
  NADPH fluorescence slope: -2.7e-05 (inactive)
[6]
  slope: 0.00702 (inactive)
[7]
  inhibition: 26.7% (inactive)
[8]
  inhibition: 25.1% (inactive)

## C#CCN1C(=O)C(O)(CC(=O)c2cc(OC)ccc2OC)c2ccccc21 (centres undefined)
[1]
  cell count: 841
  inhibition: -2.9% (inactive)
[2]
  inhibition of aggregation: 1.3% (inactive)
  nuclei count: 97.5%
[3]
  inhibition: -183% (inactive)
  nuclei count: 124%
[4]
  fluorescence slope: -0.411 (inactive)
[5]
  NADPH fluorescence slope: -3.9e-05 (inactive)
[6]
  slope: 0.00497 (inactive)
[7]
  inhibition: 17.5% (inactive)
[8]
  inhibition: 20% (inactive)

## O=C(Cn1ccc2ccccc2c1=O)Nc1ccc2c(c1)OCO2
[1]
  cell count: 231
  inhibition: -1.8% (inactive)
[2]
  inhibition of aggregation: 1% (inactive)
  nuclei count: 103%
[3]
  inhibition: 0% (inactive)
  nuclei count: 91.4%
[4]
  fluorescence slope: -0.602 (inactive)
[5]
  NADPH fluorescence slope: -4.5e-05 (inactive)
[6]
  slope: 0.00747 (inactive)
[7]
  inhibition: 0.207% (inactive)
[8]
  inhibition: -4.72% (inactive)

## O=C(NCC1CCCO1)C1CCN(c2ccc(S(=O)(=O)N3CCCC3)cc2)CC1 (centres undefined)
[1]
  cell count: 446
  inhibition: 8.5% (inactive)
[2]
  inhibition of aggregation: -5.9% (inactive)
  nuclei count: 103%
[3]
  inhibition: -38.5% (inactive)
  nuclei count: 108%
[4]
  fluorescence slope: -0.434 (inactive)
[5]
  NADPH fluorescence slope: -3.3e-05 (inactive)
[6]
  slope: 0.0046 (inactive)
[7]
  inhibition: 5.23% (inactive)
[8]
  inhibition: 21.3% (inactive)

## CNC(=O)c1ccsc1NC(=O)c1ccccc1
[1]
  cell count: 512
  inhibition: 4.7% (inactive)
[2]
  inhibition of aggregation: 12.3% (inactive)
  nuclei count: 91.6%
[3]
  inhibition: 7.3% (inactive)
  nuclei count: 88.8%
[4]
  fluorescence slope: -0.413 (inactive)
[5]
  NADPH fluorescence slope: -1.9e-05 (inactive)
[6]
  slope: 0.00587 (inactive)
[7]
  inhibition: -11.3% (inactive)
[8]
  inhibition: -28.3% (inactive)

## CCCCNC(=O)C(C#N)c1nc2ccccc2nc1N1CCCC1 (centres undefined)
[1]
  cell count: 289
  inhibition: -6.5% (inactive)
[2]
  inhibition of aggregation: 22.5% (inactive)
  nuclei count: 78.4%
[3]
  inhibition: 9% (inactive)
  nuclei count: 52.3%
[4]
  fluorescence slope: -0.235 (inactive)
[5]
  NADPH fluorescence slope: -1.3e-05 (inactive)
[6]
  slope: 0.00359 (inactive)
[7]
  inhibition: 16.3% (inactive)
[8]
  inhibition: 14% (inactive)

## Cc1cc(NC(=O)CCOc2ccccc2)no1
[1]
  cell count: 403
  inhibition: -11.8% (inactive)
[2]
  inhibition of aggregation: -20.8% (inactive)
  nuclei count: 113%
[3]
  inhibition: 35.5% (inactive)
  nuclei count: 64.3%
[4]
  fluorescence slope: -0.455 (inactive)
[5]
  NADPH fluorescence slope: -5e-05 (inactive)
[6]
  slope: 0.00305 (inactive)
[7]
  inhibition: 6.04% (inactive)
[8]
  inhibition: 23.9% (inactive)

## Cc1cc(C(N)=O)c2cc(Br)ccc2n1
[1]
  cell count: 367
  inhibition: 5.5% (inactive)
[2]
  inhibition of aggregation: 0.7% (inactive)
  nuclei count: 94.5%
[3]
  inhibition: -54% (inactive)
  nuclei count: 120%
[4]
  fluorescence slope: -0.436 (inactive)
[5]
  NADPH fluorescence slope: -5.1e-05 (inactive)
[6]
  slope: 0.0072 (inactive)
[7]
  inhibition: 4.62% (inactive)
[8]
  inhibition: 32.5% (inactive)

## Cn1c(=O)c2c(nc3sccn32)n(C)c1=O
[1]
  cell count: 463
  inhibition: 12.5% (inactive)
[2]
  inhibition of aggregation: 5.1% (inactive)
  nuclei count: 100%
[3]
  inhibition: 29.8% (inactive)
  nuclei count: 108%
[4]
  fluorescence slope: -0.455 (inactive)
[5]
  NADPH fluorescence slope: 7.5e-05 (inactive)
[6]
  slope: 0.00599 (inactive)
[7]
  inhibition: 9.58% (inactive)
[8]
  inhibition: 23.1% (inactive)

## CC(=O)Nc1c(O)nc(SCC(=O)Nc2nnc(CC(C)C)s2)[nH]c1=O
[1]
  cell count: 780
  inhibition: -3.3% (inactive)
[2]
  inhibition of aggregation: 0% (inactive)
  nuclei count: 114%
[3]
  inhibition: -41% (inactive)
  nuclei count: 104%
[4]
  fluorescence slope: -0.541 (inactive)
[5]
  NADPH fluorescence slope: 1.8e-05 (inactive)
[6]
  slope: 0.00412 (inactive)
[7]
  inhibition: -9.44% (inactive)
[8]
  inhibition: -13.3% (inactive)
